# From PubChem BioAssay AID686971 (National Center for Advancing Translational Sciences (NCATS), 2013)
# In all, about 360,000 compounds went through this assay and about 7,500 (2.1%) were called active. A call without a number means that no potency is given here. Roughly 8% stayed inconclusive and do not appear here. For the sample, actives were picked, then their nearest neighbours and some compounds at random. Values without a mark were called inactive. Calls come from the whole dose curve; as a rule, active = well fitted cell-killing curve with a large enough effect; inconclusive = small, poorly fitted or top-dose-only effect, or effect the other way, or another doubt; inactive = no such curve, though single readings can be large or run the other way.
# Test: qHTS for induction of synthetic lethality in tumor cells producing 2HG: qHTS for the HT-1080-IDH1KD cell line
# Conditions: HT-1080 IDH1 knockdown viability, ATP luminescence, 48 h; series mostly up to 46.1 µM
# Excerpt: Unbiased genomic sequencing for 22 glioma genomes found recurrent mutation of IDH1 on chromosome 2q33, a gene encoding the cytosolic isoform of IIDH1 associated with the tri-carboxylic acid cycle (TCA) that catalyzes the oxidative decarboxylation of isocitrate, yielding alpha-ketoglutarate and CO2 via NADP+ to NADPH conversion. Subsequent studies confirmed the recurrent IDH mutations in up to 70% of secondary gliomas and in 10% of AML cases. In addition, the somatic mutation of cancer-associated IDH1 is a point mutation resulting in various amino-acid substituents at Arginine132 (IDH1 R132), a key residue found in the enzyme's active site that when mutated, results in the loss-of-function in metabolizing isocitrate but confers a gain-of-function to produce the oncometabolite 2-hydroxyglutarate (2HG). This in effect defines IDH1 as an oncogene and provides an extraordinary opportunity to discover chemical probes against mutant IDH1 that may translate into much needed new therapies for glioma and AML patients.
# This assay aims to perform a synthetic-lethal screen for chemical probes specific for 2HG-producing tumor cells using matched paired cell lines (1) HT-1080-NT fibrosarcoma cell line that overproduces 2HG and (2) HT-1080-IDH1KD cell line which has IDH1 expression knocked-down. Desirable compounds are toxic to the NT fibrosarcoma cell line but not to the IDH1KD cell line. The data in this AID corresponds to the results of the qHTS against the HT-1080 IDH1KD cell line.
# [1] Dang L, Jin S, Su SM. IDH mutations in glioma and acute myeloid leukemia. Trends of Mol Med. 2010; 16(9): 387-97.
# [2] Dang L et al. Cancer-associated IDH1 mutations produce 2-hydroxyglutarate. Nature. 2010; 465(7300):966.
# Molecular Libraries Probe Production Centers Network [MLPCN]
# NIH Chemical Genomics Center [NCGC]
# Assay Submitter (PI): Lenny Dang Ph.D., Agios Pharmaceuticals
# Suspensions of trypsinized HT-1080-IDH1KD cells were dispensed into white, tissue culture-treated, solid 1536-well plates at 5uL/well (750 cells/well final concentration) in RPMI medium supplemented with 5% FBS. Plates were incubated at 37 degrees C for 2 hours, after which 23 nL of compounds or DMSO were delivered to each well using a pin tool. Plates were then incubated at 37 degrees C for an additional 48 hours. CellTiter-Glo viability reagent (Promega) was dispensed into wells (2.5uL/well) and incubated at room temperature for 10 minutes. The plates were measured on a PerkinElmer ViewLux plate reader for luminescent signal (clear filter, 1 sec exp.). DMSO-treated control wells and media-only (no cells) control wells were used to normalize %Activity of identified toxic compounds; DMSO-treated wells corresponded to 0%Activity (100% viability), while media-only controls were used to normalize 100%Activity (0% viability). To minimize variability between cell lines, both HT-1080-NT and HT-1080-IDH1KD lines were dispensed and treated with identical compound series in single batches.
# Concentration-response curves were fitted to the signals arising from the resulting luminescence. The concentration-effect curves were then classified based on curve quality (r2), response magnitude and degree of measured activity, and compounds were subsequently categorized based on their curve class.
# Potency is the fitted concentration of half-maximal effect.
Structure (SMILES),Potency,"activity, negative = toxicity"
CN(Cc1ccccc1)C(=O)CCC1CCN(C(=O)c2ccco2)CC1,inactive,–
CCN1CCC(O)(/C=C/c2ccc(C)cc2)C(C(=O)/C=C/c2ccc(C)cc2)C1 (centres undefined),11.6 µM (active),–
Cc1ccc2cccc([N+](=O)[O-])c2n1,inactive,–
O=C(NN=Cc1ccccc1O)NN=Cc1ccccc1O,8.2 µM (active),–
O=C(Nc1ccc(Cl)cc1)c1csc([C@@H]2O[C@H](CO)[C@H](O)[C@H](O)[C@H]2O)n1,inactive,–
COCCn1cnc2c1c(=O)n(Cc1ccc(Br)cc1)c(=O)n2Cc1ccccc1,inactive,–
COc1ccc2nc(/N=C(\N)NC(=O)Nc3ccccc3)nc(C)c2c1,inactive,–
COc1ccc(C(=O)OCC(=O)Nc2cc(C)on2)cc1F,inactive,–
CCCCN1C(=O)C(CC(=O)NCc2cccs2)CC(C(=O)N2CCCCCC2)=C1C (centres undefined),inactive,–
Cc1ccc(OCC(=O)NCCCNC(=O)c2cccnc2)cc1C,18.4 µM (active),–
C[C@H](CO)N1C[C@H](C)[C@@H](CN(C)S(=O)(=O)c2ccc(F)cc2)OCc2cnnn2CCCC1=O,inactive,–
CCOc1cc(/C=N/n2cnnc2)c(Br)cc1O,inactive,–
O=C(NC1CCCC1)C1c2ccccc2OCC(=O)N1CC(F)(F)F (centres undefined),inactive,–
CCOC1=C2CN(S(=O)(=O)c3ccc(C)cc3)[C@H](c3cccs3)C[C@H]2[C@H]2C(=O)N(c3ccccc3)C(=O)[C@H]2C1,inactive,–
COc1ccc(C2=Nc3ccccc3NC(=O)C2N(C(=O)c2cc3ccccc3[nH]2)c2ccccc2)cc1 (centres undefined),inactive,–
Cc1ccc(NC(=O)c2ccco2)cc1,inactive,–
CCOC(=O)C1CCCN(C(=O)c2cc(-c3cccs3)oc2C)CC1 (centres undefined),inactive,–
COc1ccccc1CC1(C)C(=O)Nc2ccc(OC(F)(F)F)cc21 (centres undefined),inactive,–
Cc1nccn1-c1ccc(NC(=O)[C@H]2O[C@@H](n3cnc4c(N)ncnc43)[C@H](O)[C@@H]2O)cc1,inactive,–
CN(c1ccccc1)S(=O)(=O)c1cc(C(=O)Nc2nc3ccccc3[nH]2)ccc1Cl,inactive,–

Structure (SMILES),Potency,"activity, negative = toxicity"
N#Cc1c(NC(=O)CCCl)sc2c1CCCCC2,23.1 µM (active),–
CC(C)c1ccc(NC(=S)NNc2ccc(Cl)c(C(=O)O)c2)cc1,inactive,–
C[C@@H]1CC2=C(C(=O)OC(C)(C)O2)[C@@H](C2CC2)O1,inactive,–
CS(=O)(=O)Nc1cccc(-c2cn3ccccc3n2)c1,inactive,–
O=C(C[C@H]1C[C@H]2c3cc(NS(=O)(=O)c4ccc(F)cc4)ccc3O[C@H]2[C@H](CO)O1)NCc1cc(F)ccc1F,inactive,–
CC1(C(=O)NS(=O)(=O)Cc2cccc(Cl)c2)CCN1C(=O)Cc1ccccc1 (centres undefined),inactive,–
O=C(COC(=O)c1ccc([N+](=O)[O-])cc1Cl)NC(=O)c1ccccc1,inactive,–
CC(C)NC(=O)N1Cc2cc(C(=O)NCC(F)(F)F)nc(-c3cccc(-c4cc5ccccc5o4)c3)c2[C@@H]1CCO,inactive,–
O=C(CC[C@H]1O[C@@H](n2ccc(=O)[nH]c2=O)[C@H](O)[C@@H]1O)N[C@H](Cc1ccccc1)C(=O)NCc1ccco1,inactive,–
CC(C)n1cnc2c(Nc3cccc(Cl)c3)nc(N(CCO)CCCO)nc21,14.6 µM (active),–
CCOC(=O)N1C(=O)C[C@](Sc2ccc(C)cc2)(C(=O)OC)[C@H]1c1ccccc1,inactive,–
Oc1ccc(/C=N/N(Cc2ccccc2)c2ccccc2)cc1,16.4 µM (active),–
O=C1CC[C@@H](C(=O)N2CSC[C@@H]2C(=O)Nc2ccc(C(F)(F)F)cc2)N1,inactive,–
CSc1ncccc1C(=O)NCC(c1ccco1)N1CCCCC1 (centres undefined),inactive,–
COc1ccc2sc(N(CCCN(C)C)C(=O)c3ccc(S(=O)(=O)N(C)C4CCCCC4)cc3)nc2c1,inactive,–
COc1ccc(/C=N/Nc2ccccc2C(=O)O)cc1,inactive,–
O=C(NCCN1CCOCC1)c1ccc2c(c1)N(Cc1cccc(Cl)c1)C(=O)c1ccccc1S2(=O)=O,inactive,–
Cn1c(=O)[nH]c(=O)c2c1[nH]c(=S)n2Cc1ccccc1,inactive,–
COc1ccc2c(c1)C(C)=CC(C)(C)N2C(=O)CNCc1ccc2c(c1)OCO2,8.91 µM (active),–
COc1ccc(OCC(O)CN(C)C(=O)C(C)Oc2ccccc2)cc1 (centres undefined),inactive,–

Structure (SMILES),Potency,"activity, negative = toxicity"
O=C(NCc1ccc(F)cc1)c1cc(C2CCCCN2C(=O)c2cccs2)on1 (centres undefined),inactive,–
CC(=O)NC1=NN(C(C)=O)C(C)(CCS(=O)(=O)c2ccc(Cl)c(Cl)c2)S1 (centres undefined),inactive,–
Nc1nc2c(ncn2[C@@H]2O[C@H](CNS(=O)(=O)N3CCc4ccccc4C3)[C@@H](O)[C@H]2O)c(=O)[nH]1,inactive,–
CCOC(=O)C1=C(c2ccc(OC)cc2)C(=O)c2ccccc2C1=O,7.31 µM (active),–
O=C(COc1ccc(S(=O)(=O)N2CCCC2)cc1[N+](=O)[O-])N1CCCCC1,inactive,–
COC(=O)[C@]12CCCCC=C1N(Cc1ccccc1)C(=O)[C@H](CC(=O)NCc1ccc(C)o1)C2,inactive,–
COc1cc(C(O)c2nc(-c3cccc(C(=O)O)c3)cs2)ccc1F (centres undefined),inactive,–
COc1cccc(CNc2nc(NCc3cccs3)nc3ccsc23)c1,23.1 µM (active),–
O=C(CCC(=O)N/N=C/c1ccc(Br)o1)N/N=C/c1ccc(Br)o1,inactive,–
CC1(c2cccc(Br)c2)NC(=O)N(CC(=O)NCCC2=CCCCC2)C1=O (centres undefined),inactive,–
CCOc1cc(-c2cc(-c3ccc(NC(C)=O)cc3)nc(N)c2C#N)ccc1O,inactive,–
O=c1[nH]c(N2CCN(Cc3ccc4c(c3)OCO4)CC2)nc2c1CCCC2,inactive,–
Cn1c(COc2ccc(Cl)cc2)nc2ccccc2c1=O,–,4.13% [at 9.24 µM]
CCCCC[C@H](C)N1C[C@@H](COCc2ccccc2)Oc2cc(N3CCC[C@@H]3CO)ccc2S1(=O)=O,inactive,–
CCCOc1ccccc1-c1nc(SCCC(=O)O)n[nH]1,inactive,–
COc1cccc(-c2cnc(C(O)c3ccccc3OC)[nH]2)c1 (centres undefined),inactive,–
COc1ccc(OCCC(=O)c2ccc(OC)cc2)cc1,20.6 µM (active),–
NC(=S)NN=Cc1ccc(OC(=O)COc2cc(Cl)c(Cl)cc2Cl)cn1,7.31 µM (active),–
C[C@H](CO)N1C[C@H](C)[C@@H](CN(C)C(=O)C2CCCCC2)OCc2cnnn2CCCC1=O,inactive,–
